PubChem BioAssay (NCI)
The panel holds about 83,000 compounds, 20% with a hit somewhere; the sample as a whole holds those more often.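 A percent growth of 40 corresponds to 60% growth inhibition; 0 means no net growth; -100 means all cells died. Active threshold: below 10.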 Unmarked numbers belong to inactive results. Activity calls are given as the source filed them.

Tests used:
Experiment in all cases: NCI-60 one-dose screen, 48 h (100 = growth as untreated, 0 = no growth, -100 = all killed)
[1] = system: SK-MEL-2 melanoma; conditions: 10 µM unless noted
[2] = system: EKVX NSCLC; conditions: 10 µM unless noted
[3] = system: SN12C renal; conditions: 10 µM unless noted
[4] = system: UO-31 renal; conditions: 10 µM unless noted
[5] = system: TK-10 renal; conditions: 10 µM unless noted
[6] = system: ACHN renal; conditions: 10 µM unless noted
[7] = system: A498 renal; conditions: 10 µM
[8] = system: HL-60(TB) leukemia; conditions: 10 µM unless noted
[9] = system: CCRF-CEM leukemia; conditions: 10 µM unless noted
[10] = system: MOLT-4 leukemia; conditions: 10 µM unless noted
[11] = system: SR leukemia; conditions: 10 µM unless noted
[12] = system: RPMI-8226 leukemia; conditions: 10 µM unless noted
[13] = system: OVCAR-8 ovarian; conditions: 10 µM unless noted
[14] = system: OVCAR-5 ovarian; conditions: 10 µM unless noted
[15] = system: OVCAR-4 ovarian; conditions: 10 µM unless noted
[16] = system: SK-OV-3 ovarian; conditions: 10 µM unless noted
[17] = system: IGROV1 ovarian; conditions: 10 µM unless noted
[18] = system: OVCAR-3 ovarian; conditions: 10 µM unless noted
[19] = system: HS 578T breast; conditions: 10 µM unless noted
[20] = system: CAKI-1 renal; conditions: 10 µM unless noted

Row | SMILES | growth [1] | growth [2] [%] | growth [3] [%] | growth [4] [%] | growth [5] [%] | growth [6] | growth [7] | growth [8] | growth [9] | growth [10] | growth [11] | growth [12] | growth [13] [%] | growth [14] [%] | growth [15] | growth [16] [%] | growth [17] [%] | growth [18] | growth [19] | growth [20]
1 | COc1ccc(Nc2ccc([N+](=O)[O-])cc2[N+](=O)[O-])cc1CN(CCCl)CCCl | 42.9% | 70.7 | 21.4 | 31.4 | 56.7 | 15.2% | 18.5% | -17.7% (active) | 2.14% (active) | 0.406% (active) | 7.8% (active) | 0.0676% (active) | 30.6 | 50.2 | 52.8% | 48.3 | 32.7 | 20% | 66.7% | –
2 | COC(=O)C1CCC(NC(=O)c2csc([C@@H](C[C@H](C(C)C)N(C)C(=O)[C@@H](NC(=O)[C@H]3CCCCN3C)C(C)C)OC(C)=O)n2)CC1 (some centres not stated) | 28.6% | 40.8 | 28.7 | 60.8 | 63.1 | 23.8% | -6.6% (active) | -21.8% (active) | 13% | 18.1% | 20.1% | 25.7% | 19.3 | 53 | 45.3% | 20.8 | 28.3 | -37.6% (active) | 42.6% | –
3 | CCOC(=O)N[C@H]1CCc2c(Br)c(OC)c(OC)c(OC)c2-c2ccc(SC)c(=O)cc21 | 43.5% | 45.4 | 24.3 | 27.3 | 42.1 | 24.4% | – | – | 1.82% (active) | 5.92% (active) | -5.77% (active) | -6.15% (active) | 20.2 | 32.5 | 5.73% (active) | 52.1 | 12.1 | -29.4% (active) | -1.62% (active) | 3.95% (active)
4 | c1ccc(CSC(c2ccccc2)c2ccccc2)cc1 | 114% | 117 | 101 | 92.2 | 123 | 103% | 123% | 68.5% | 117% | 115% | 141% | 94.2% | 109 | 104 | 120% | 123 | 107 | 119% | 112% | –
5 | COC(=O)[C@@H](C)C[C@H](Cc1ccc2ccccc2c1)NC(=O)c1csc([C@@H](C[C@H](C(C)C)N(C)C(=O)[C@@H](NC(=O)[C@H]2CCCCN2C)C(C)C)OC(C)=O)n1 | 57.8% | 46.1 | 33.5 | 23.1 | 28 | 4.23% (active) | 21.7% | 9.43% (active) | 24.2% | -2.64% (active) | 6.75% (active) | 23.3% | 37.9 | 77.6 | 53% | 56.5 | 22.7 | 55.8% | 40.8% | –
6 | COC(=O)[C@@]1(C)CC[C@]2(C)CC[C@]3(C)C4=CC(=O)c5c(cc(O)c(O)c5C)[C@]4(C)CC[C@@]3(C)[C@@H]2C1 | 71.6% | 71.7 | 61.7 | 50.6 | 68.9 | 53.3% | 57.1% | 38.4% | 26.9% | 18.3% | 51.2% | 27% | 60.4 | 119 | 47.4% | 58.3 | 50.8 | 47.9% | 79.5% | –
7 | C/C=C(\C)C(=O)O[C@@H]1C(O)[C@H]2OC(COC(=O)CCC(=O)CCCCCC[C@H](CCCCC)O[C@@H]3OC(C)[C@H](OC(C)=O)C(O)[C@H]3O2)[C@H]1OC(=O)/C=C/c1ccccc1 (some centres not stated) | -1.53% (active) | 24.1 | 17.2 | 15 | 11.7 | 12% | 14.8% | 17.8% | 24.2% | 37.7% | -7.08% (active) | 2.87% (active) | 24 | 49.2 | 18% | 12.1 | 27.3 | 15.4% | 28.7% | –
